Several values for one entry are separate records, joined by “and”; a condition that tells them apart may be missing. Equal entries are not always repeated. Inconclusive results are not listed. Activity calls are given as the source filed them. Unless noted, calls come from the whole dose curve; as a rule, active = well fitted curve in the direction sought with a large enough effect in the repeat runs; inconclusive = weak or mixed curves; inactive = no such curve, though single readings can be large; an effect the other way counts as inactive or inconclusive.
How the values were obtained:
[1] = qHTS assay for small molecules that induce genotoxicity in human embryonic kidney cells expressing luciferase-tagged ATAD5 (AID 651632); note: nearly all actives have a fitted effect of over 15% in size; note: potency is the fitted concentration of half-maximal effect
Summary of the method: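 DMSO vehicle served as the control. HEK293T reporter cells, 16 hr at 37C, then 30 min Amplite at room temperature; ATAD5 induction is measured as luciferase activity.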

[2] = qHTS assay for small molecule agonists of the p53 signaling pathway - cell viability (AID 651633; calls by dose curve; note: nearly all actives have a fitted effect of over 30% in size; note: potency is the fitted concentration of half-maximal effect)
Summary of the method: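 Viability counter-read: CellTiter-Glo luminescence (30 min, room temperature) in the same p53RE-bla plates. These plates had been exposed to compounds for 16 h at 37 C.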

[3] = qHTS assay for small molecules that induce genotoxicity in human embryonic kidney cells expressing luciferase-tagged ATAD5 - cell viability (AID 651634; calls by dose curve; note: nearly all actives have a fitted effect of over 25% in size; note: potency is the fitted concentration of half-maximal effect)
Summary of the method: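 Here HEK293T cells with the ATAD5 luciferase reporter are incubated with test compounds for 15.5 hr, and cytotoxicity is then gauged by measuring protease activity in live cells using fluorescence.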

[4] = qHTS assay for small molecule disruptors of the mitochondrial membrane potential - cell viability (AID 720634; calls by dose curve; note: nearly all actives have a fitted effect of over 20% in size; note: potency is the fitted concentration of half-maximal effect)
Summary of the method: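 Viability of HepG2 cells is scored from ATP content by luminescence; cells are exposed to compound for 1 hr at 37 C and 5% CO2, then dosed with m-MPI dye before the CellTiter-Glo reagent.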

[5] = qHTS assay to test for compound auto fluorescence at 590 nm (red) in HepG2 cells (AID 720674)
Summary of the method: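 We screened compounds on adherent HepG2 cells, incubating them for an hour at 37 C in 5% CO2 before reading emission at 590 nm under 540 nm excitation; values reflect equivalence to Rose Bengal sodium fluorescence.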

[6] = qHTS assay to test for compound auto fluorescence at 460 nm (blue) in HEK293 cells (AID 720678)
Summary of the method: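 After cell attachment (4-5 hr, 37C), compounds were pinned onto HEK293 monolayers in 10% dialyzed FBS medium. The blue channel (405/460 nm) was read following overnight culture. Equivalency was calculated against triamterene.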

[7] = qHTS assay to test for compound auto fluorescence at 590 nm (red) in HEK293 cells (AID 720679)
Summary of the method: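 Plates of HEK293 cells (10% dialyzed FBS) are treated with 23 nL compound or DMSO vehicle after a 4-5 hr attachment period, incubated overnight at 37C, and read for red fluorescence at 540/590nm.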

[8] = qHTS assay to test for compound auto fluorescence at 460 nm (blue) in HEK293 cell free culture (AID 720681)
Summary of the method: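 Blue fluorescence (Ex 405/Em 460 nm, triamterene-equivalent) was read immediately after pin transfer of compound or DMSO into medium (DMEM, 10% FBS) without cells.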

[9] = qHTS assay to test for compound auto fluorescence at 535 nm (green) in HEK293 cell free culture (AID 720682)
Summary of the method: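 Green-label autofluorescence (485 nm excitation, 535 nm emission) measured on compound added to cell-free culture medium (DMEM, 10% FBS). Output is expressed relative to fluorescein.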

[10] = qHTS assay to identify small molecule antagonists of the glucocorticoid receptor (GR) signaling pathway - cell viability counter screen (AID 720693); note: nearly all actives have a fitted effect of over 55% in size; note: potency is the fitted concentration of half-maximal effect
[11] = qHTS assay to identify small molecule antagonists of the androgen receptor (AR) signaling pathway using the MDA cell line - cell viability counter screen (AID 743041; note: nearly all actives have a fitted effect of over 45% in size; note: potency is the fitted concentration of half-maximal effect)
Summary of the method: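 Viability read by CellTiter-Fluor fluorescence in the same wells as the antagonist screen, added after 15.5 h of a 16 h, 37C exposure. Human breast carcinoma MDA-kb2 AR-luc cells, compounds co-dosed with agonist R1881.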

[12] = qHTS assay to identify small molecule antagonists of the estrogen receptor alpha (ER-alpha) signaling pathway - cell viability counter screen (AID 743074; calls by dose curve;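 note: HEK293 cells carrying ER-alpha-UAS-bla reporter stimulated with 17beta-estradiol; nearly all actives have a fitted effect of over 45% in size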; note: potency is the fitted concentration of half-maximal effect)
[13] = biological target: Aromatase (Homo sapiens) (UniProt P11511); experiment: qHTS assay to identify aromatase inhibitors (AID 743083); note: nearly all actives have a fitted effect of over 55% in size; note: potency is the fitted concentration of half-maximal effect
Aromatase (Homo sapiens), sequence (P11511 whole entry, looked up): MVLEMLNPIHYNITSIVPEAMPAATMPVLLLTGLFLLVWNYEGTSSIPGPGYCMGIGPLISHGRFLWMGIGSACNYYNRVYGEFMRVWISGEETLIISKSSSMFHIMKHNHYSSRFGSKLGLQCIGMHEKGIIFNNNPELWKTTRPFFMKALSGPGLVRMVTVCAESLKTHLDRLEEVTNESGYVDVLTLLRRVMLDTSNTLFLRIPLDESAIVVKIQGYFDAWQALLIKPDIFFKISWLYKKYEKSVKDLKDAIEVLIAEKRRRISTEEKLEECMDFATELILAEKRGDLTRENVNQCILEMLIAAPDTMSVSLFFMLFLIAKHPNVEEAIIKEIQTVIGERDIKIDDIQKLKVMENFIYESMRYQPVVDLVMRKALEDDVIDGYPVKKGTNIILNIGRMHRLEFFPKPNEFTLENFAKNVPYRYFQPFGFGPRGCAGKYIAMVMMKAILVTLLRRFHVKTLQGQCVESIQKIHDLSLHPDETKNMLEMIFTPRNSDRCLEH

[14] = qHTS assay to identify aromatase inhibitors - cell viability counter screen (AID 743084);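 note: cells stimulated with testosterone during compound exposure; nearly all actives have a fitted effect of over 55% in size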; note: potency is the fitted concentration of half-maximal effect
[15] = qHTS assay to identify small molecule that activate the aryl hydrocarbon receptor (AhR) signaling pathway - cell viability counter screen (AID 743086); note: nearly all actives have a fitted effect of over 45% in size; note: potency is the fitted concentration of half-maximal effect
Summary of the method: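 Cytotoxicity counter screen: CellTiter-Fluor signal (30 min, 37 C) in 4000 HepG2 cells/well carrying the DRE-luciferase reporter, following 24 h compound exposure at 37 C.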

[16] = qHTS assay to identify small molecule phospholipidosis (PLD) inducers (AID 1259344; active = well fitted curve in the direction sought with a large enough effect; an effect the other way counts as inactive or inconclusive)
Summary of the method: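 Phospholipid accumulation was scored by imaging: fixed, Hoechst-counterstained HepG2 cells stained with LipidTOX Red after 24 h compound exposure at 37 C. Read-outs were pit count and pit intensity per well or per cell, with amiodarone and DMSO controls.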

[17] = biological target: Nuclear receptor subfamily 1 group I member 2 (Rattus norvegicus) (UniProt Q9R1A7); experiment: Rat pregnane X receptor (rPXR) activation by small molecules, qHTS assay (AID 1346983); details: rPXR luciferase reporter cells, One-Glo luminescence, 24 h; max activation: hits give high values; note: nearly all actives have a fitted effect of over 20% in size
Nuclear receptor subfamily 1 group I member 2 (Rattus norvegicus), sequence (Q9R1A7 whole entry, looked up): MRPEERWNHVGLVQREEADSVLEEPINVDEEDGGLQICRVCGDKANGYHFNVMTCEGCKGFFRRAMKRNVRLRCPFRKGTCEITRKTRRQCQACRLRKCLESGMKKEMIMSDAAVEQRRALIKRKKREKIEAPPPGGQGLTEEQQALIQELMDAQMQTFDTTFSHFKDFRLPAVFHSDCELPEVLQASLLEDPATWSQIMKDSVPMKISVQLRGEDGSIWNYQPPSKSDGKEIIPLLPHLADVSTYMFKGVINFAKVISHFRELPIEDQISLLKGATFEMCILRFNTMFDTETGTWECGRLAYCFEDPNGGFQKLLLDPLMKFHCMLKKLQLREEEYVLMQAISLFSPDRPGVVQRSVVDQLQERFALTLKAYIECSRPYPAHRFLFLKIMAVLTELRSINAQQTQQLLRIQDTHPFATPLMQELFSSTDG
Summary of the method: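 Luminescent readout (One-Glo luciferase, 30 min room temperature) followed 24 hr compound treatment at 37 C of rPXR cells plated 2,000 per well and preincubated 5hr; qHTS format with compounds delivered in DMSO.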

[18] = biological target: Nuclear receptor subfamily 1 group I member 2 (Homo sapiens) (UniProt O75469); experiment: CYP3A4 induction through human pregnane X receptor (PXR) by small molecules, qHTS assay (AID 1346984); note: nearly all actives have a fitted effect of over 40% in size
Summary of the method: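 Cells (DPX-2; HepG2 with PXR element plus CYP3A4-promoter luciferase) settled 5hr, then were treated 24hr at 37C. A 3hr, 3uM-final Luciferin-IPA step preceded luminescence measurement with One-Glo.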

[19] = test system: thyroid hormone receptor (rat, GH3 cells); experiment: qHTS assay to identify small molecule agonists of the thyroid receptor (TR) signaling pathway (AID 743066; calls by dose curve)
[20] = qHTS assay to identify small molecule antagonists of the estrogen receptor alpha (ER-alpha) signaling pathway using the BG1 cell line - cell viability counter screen (AID 743081);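 note: compound given together with 17beta-estradiol as the ER stimulus; series mostly up to about 70 µM; nearly all actives have a fitted effect of over 45% in size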
% is set by controls: 0 for no effect and ±100 for the full control effect.

C[C@H]1CC[C@]2(NC1)O[C@H]1C[C@H]3[C@@H]4CC[C@H]5C[C@@H](O[C@@H]6O[C@H](CO)[C@H](O[C@@H]7O[C@H](CO)[C@@H](O)[C@H](O[C@@H]8OC[C@@H](O)[C@H](O)[C@H]8O)[C@H]7O[C@@H]7O[C@H](CO)[C@@H](O)[C@H](O)[C@H]7O)[C@H](O)[C@H]6O)CC[C@]5(C)[C@H]4CC[C@]3(C)[C@H]1[C@@H]2C
inactive: outcome [5] | Potency [6] | outcome [7] | Potency [8] | Potency [9] | Potency [16] | max activation [17] -24.3% | Potency [18]
active: Potency [1] 1.33 µM | Potency [2] 2.11 µM | Potency [3] 7.5 µM | Potency [4] 3.35 µM | Potency [10] 2.39 µM | Potency [11] 6.68 µM | Potency [12] 10.7 µM | Potency [13] 3.35 µM | Potency [14] 5.96 µM | Potency [15] 5.96 µM

CN=C1CN(O)C(c2ccccc2)=c2cc(Cl)ccc2=N1
inactive: Potency [1] | Potency [2] | Potency [3] | Potency [4] | outcome [5] | Potency [6] | outcome [7] | Potency [8] | Potency [9] | Potency [10] | Potency [11] | Potency [19] | Potency [12] | Potency [20] | Potency [13] | Potency [14] | Potency [15] | Potency [16] | max activation [17] -1.86% and 4.26% | Potency [18]

CCCCC[C@@H](O)C1C(=O)OC(C)[C@H](O)/C=C/C=C/C=C/C=C/C=C(\C)C(O)C(O)C(O)C[C@H](O)C[C@H](O)C[C@H](O)C[C@H](O)C[C@@H]1O (some centres undefined)
inactive: Potency [1] | Potency [2] | Potency [3] | Potency [4] | outcome [5] | Potency [6] | outcome [7] | Potency [8] | Potency [9] | Potency [10] | Potency [11] | Potency [19] | Potency [12] | Potency [20] | Potency [13] | Potency [14] | Potency [15] | Potency [16] | max activation [17] 0.909% | Potency [18]

CC(=O)O[C@H]1C[C@H](O[C@H]2[C@@H](O)C[C@H](O[C@H]3[C@@H](O)C[C@H](OC4CC[C@@]5(C)[C@H](CC[C@@H]6[C@@H]5CC[C@]5(C)[C@@H](C7=CC(=O)OC7)CC[C@]65O)C4)O[C@@H]3C)O[C@@H]2C)O[C@H](C)[C@H]1O[C@@H]1O[C@H](CO)[C@@H](O)[C@H](O)[C@H]1O (some centres undefined)
active: Potency [2] 0.0473 µM | Potency [3] 0.298 µM | Potency [10] 0.756 µM | Potency [12] 0.0674 µM
inactive: Potency [1] | Potency [4] | outcome [5] | Potency [6] | outcome [7] | Potency [8] | Potency [9] | Potency [19] | Potency [20] | Potency [13] | Potency [14] | Potency [15] | Potency [16] | max activation [17] -3.5% | Potency [18]

O=C(CCl)c1ccc(Oc2ccc(C(=O)CCl)cc2)cc1
inactive: Potency [1] | Potency [2] | Potency [3] | Potency [4] | outcome [5] | Potency [6] | outcome [7] | Potency [8] | Potency [9] | Potency [10] | Potency [11] | Potency [19] | Potency [12] | Potency [20] | Potency [13] | Potency [14] | Potency [15] | Potency [16] | max activation [17] 7.38% | Potency [18]

CC(N)Cc1ccc(O)cc1 (centres undefined)
inactive: Potency [1] | Potency [2] | Potency [3] | Potency [4] | outcome [5] | Potency [6] | outcome [7] | Potency [8] | Potency [9] | Potency [10] | Potency [11] | Potency [19] | Potency [12] | Potency [20] | Potency [13] | Potency [14] | Potency [15] | Potency [16] | max activation [17] -0.925% | Potency [18]

C=CCN1CC[C@]23c4c5ccc(O)c4O[C@H]2[C@@H](O)C=C[C@H]3[C@H]1C5
inactive: Potency [1] | Potency [2] | Potency [3] | Potency [4] | outcome [5] | Potency [6] | outcome [7] | Potency [8] | Potency [9] | Potency [10] | Potency [11] | Potency [19] | Potency [12] | Potency [20] | Potency [13] | Potency [14] | Potency [15] | Potency [16] | max activation [17] -1.77% | Potency [18]

CCCCCCCCCC(=O)O[C@H]1CC[C@H]2[C@@H]3CCC4=CC(=O)CC[C@]4(C)[C@H]3CC[C@]12C
inactive: Potency [1] | Potency [2] | Potency [3] | Potency [4] | outcome [5] | Potency [6] | outcome [7] | Potency [8] | Potency [9] | Potency [10] | Potency [11] | Potency [19] | Potency [12] | Potency [20] | Potency [13] | Potency [14] | Potency [15] | Potency [16] | max activation [17] -1.38% | Potency [18]

COc1ccc2c(c1)C13CCCC[C@@H]1C(C2)N(C)CC3 (some centres undefined)
inactive: Potency [1] | Potency [2] | Potency [3] | Potency [4] | outcome [5] | Potency [6] | outcome [7] | Potency [8] | Potency [9] | Potency [10] | Potency [11] | Potency [19] | Potency [12] | Potency [20] | Potency [13] | Potency [14] | Potency [15] | Potency [16] | max activation [17] -0.312% | Potency [18]

CC1(C)[C@H](C=C(Cl)Cl)[C@H]1C(=O)OCc1c(F)c(F)cc(F)c1F
inactive: Potency [1] | Potency [2] | Potency [3] | Potency [4] | outcome [5] | Potency [6] | outcome [7] | Potency [8] | Potency [9] | Potency [10] | Potency [11] | Potency [19] | Potency [12] | Potency [20] | Potency [13] | Potency [14] | Potency [15] | Potency [16] | max activation [17] 4.71% | Potency [18]

C[N+]1([O-])[C@@H]2CC[C@H]1CC(OC(=O)C(CO)c1ccccc1)C2 (some centres undefined)
inactive: Potency [1] | Potency [2] | Potency [3] | Potency [4] | outcome [5] | Potency [6] | outcome [7] | Potency [8] | Potency [9] | Potency [10] | Potency [11] | Potency [12] | Potency [20] | Potency [13] | Potency [14] | Potency [15] | Potency [16] | max activation [17] -0.187% and -0.592% | Potency [18]

CC(C)(O)[C@@H]1[C@H]2OC(=O)[C@@H]1[C@]1(O)C[C@H]3O[C@]34C(=O)O[C@H]2[C@]14C
inactive: Potency [1] | Potency [2] | Potency [3] | Potency [4] | outcome [5] | Potency [6] | outcome [7] | Potency [8] | Potency [9] | Potency [10] | Potency [11] | Potency [19] | Potency [12] | Potency [20] | Potency [15] | Potency [16] | max activation [17] -2.48% | Potency [18]
